Records with an inconclusive call do not appear. Unmarked numbers belong to inactive results. The source made the active and inactive calls. The call rests on the fitted dose curve; in most records, active means well fitted cell-killing curve with a large enough effect; inconclusive means small, poorly fitted or top-dose-only effect, or effect the other way; inactive means no such curve, though single readings can be large or run the other way. Starred links: 1 amine or outer side, 2 acyl side, 3 side chain; linkers in the order of their positions; H or OH if unused. Positions of bridges follow the written chain, without caps; N, C: chain ends. Non-standard residues stand in square brackets, D forms with d. Residues, ends and D or L forms follow the SMILES beside them. Chains are numbered I, II in the order given. Actinocin(9to1) = Cc1c2oc3c(C)ccc(C(=O)[*:1])c3nc-2c(C(=O)[*:2])c(N)c1=O; NMeV = CN[CH](C(=O)O)C(C)C; Sar = CNCC(=O)O
Assay: Quantitative High-Throughput drug screen in 47 multiple myeloma cell lines against the NCATS MIPE library collection: OCIMY5_PLB cell viability assay (AID 1918988); further: nearly all actives have a fitted effect of over 65% in size
Settings: OCI-MY5 myeloma viability, ATP luminescence, 48 h; series mostly up to 45.8 µM
From the text: PI: Beverly A. Mock Ph.D.
Laboratory of Cancer Biology and Genetics,
Center for Cancer Research, National Cancer Institute,
National Institute of Health, Bethesda, Maryland
Drug resistance and disease progression are common in multiple myeloma (MM) patients, underscoring the need for new therapeutic combinations. […] We hypothesized that effective combinations would reduce MYC expression and enhance p16 activity. […] These preclinical data identify potentially useful drug combinations for evaluation in drug-resistant MM and reveal potential mechanisms of combined drug sensitivity.
Described herein is the primary MIPE qHTS used to cherrypick compounds. Validated compounds were then further tested for potential synergistic activiy.
[1] Peat TJ, Gaikwad SM, Dubois W, Gyabaah-Kessie N, Zhang S, Gorjifard S, Phyo Z, Andres M, Hughitt VK, Simpson RM, Miller MA, Girvin AT, Taylor A, Williams D, D'Antonio N, Zhang Y, Rajagopalan A, Flietner E, Wilson K, Zhang X, Shinn P, Klumpp-Thomas C, McKnight C, Itkin Z, Chen L, Kazandijian D, Zhang J, Michalowski AM, Simmons JK, Keats J, Thomas CJ, Mock BA. Drug combinations identified by high-throughput screening promote cell cycle transition and upregulate Smad pathways in myeloma. Cancer Lett. 2023 Aug 1;568:216284. doi: 10.1016/j.canlet.2023.216284. Epub 2023 Jun 24. PMID: 37356470; PMCID: PMC10408729.
SEQUENCE No. (e.g., 1, 2, 3, etc.); […] (e.g., Cells, Incubation, Reagent, etc.); VALUE and DESCRIPTION.
1; Cells; 5 uL; white, solid bottom 1536-well Greiner assay plate.
2; Compounds; 23 nL; Kalypsis pin tool (Wako USA) equipped with a 1536-well pin head to transfer to the assay plates.
3; Incubation; 48 hours; 37C incubation.
4; Reagent;5uL; CellTiter Glo (Promega).
5; Detector; 425V; Luminescence; Viewlux PerkinElmer.
NOTES (numbers refer to Sequence numbers above)
1. The cell-based screening methods employed in this study were like those previously published. Briefly, the corresponding myeloma cell lines were screened in 1,536-well plates with 500 cells, 5-uL per well for inhibition of cell viability (assessed by measuring ATP levels with CellTiterGlo).
2. NCATS MIPE 4.0 library of approved and investigational drugs were added using the Kalypsis pin tool. Wells treated with DMSO only for 100% viability and media only for 0% viability were used as controls.
3. The assay plates were covered and incubated for 48 hours in a 37C, 5% CO2 incubator with controlled humidity.
4. After 48 hours, CellTilter-GloTM luminescent substrate mix (Promega) reagent was added to the assay plate and plates we incubated for 5 min at room temperature.
5. Signal was measured as median relative luminescence units on a ViewLux (PerkinElmer) multiplate reader.
[1] Heske CM, Davis MI, Baumgart JT, Wilson K, Gormally MV, Chen L, Zhang X, Ceribelli M, Duveau DY, Guha R, Ferrer M, Arnaldez FI, Ji J, Tran HL, Zhang Y, Mendoza A, Helman LJ, Thomas CJ. Matrix Screen Identifies Synergistic Combination of PARP Inhibitors and Nicotinamide Phosphoribosyltransferase (NAMPT) Inhibitors in Ewing Sarcoma. Clin Cancer Res. 2017 Dec 1;23(23):7301-7311. doi: 10.1158/1078-0432.CCR-17-1121. Epub 2017 Sep 12. PMID: 28899971; PMCID: PMC6636827.
Potency means the concentration at half of the fitted maximal effect.

Compound | Potency | viability, % of control
Cc1ccc2nc(NCCN)c3ncc(C)n3c2c1 | 1.32 µM (active) | –
C[C@H](NCc1ccc(OCc2cccc(F)c2)cc1)C(N)=O | 7.43 µM (active) | –
C[C@H](CCC(=O)O)[C@H]1CCC2C3C[C@H](O)[C@@H]4C[C@H](O)CC[C@]4(C)C3CC[C@@]21C (stereo not given in full) | inactive | –
Cn1cc(C=CC(=O)c2cccc(F)c2)cc1C=CC(=O)NO | 14.8 µM (active) | –
COc1cc([C@@H]2c3cc4c(cc3[C@H](O)[C@H]3COC(=O)[C@@H]23)OCO4)cc(OC)c1OC | 0.0296 µM (active) | –
Oc1ccc([C@@H]2Oc3ccc(O)cc3[C@@H]3CCC[C@@H]32)cc1 | 14.8 µM (active) | –
COc1cc(C(=O)NC2CCN(C)CC2)ccc1Nc1ncc2c(n1)N(C1CCCC1)CCC(=O)N2C(C)C | 18.7 µM (active) | –
CCC(C(=O)O)C1CCC(C)C(C(C)C(O)C(C)C(=O)C(CC)C2OC3(C=CC(O)[C@@]4(CC[C@](C)(C5CC[C@@](O)(CC)C(C)O5)O4)O3)C(C)CC2C)O1 (stereo not given in full) | 0.372 µM (active) | –
CS(=O)(=O)N1CCc2c(-c3cnc(N)nc3)nc(N3CCOCC3)nc21 | 0.332 µM (active) | –
COc1ccc(S(=O)(=O)Nc2cc(-c3c(O)ccc4ccccc34)c(O)c3ccccc23)cc1 | 20.9 µM (active) | –
Cn1cnc(=N)c2[nH]cnc21 | 0.132 µM (active) | –
CC(C)(C)[C@H](NC(=O)c1ccc(N)c(Cl)c1)C(=O)N1CCC[C@@H]1C(=O)N[C@H](C#N)CC(=O)O | – | 135% [at 3.51 µM]
C=CC(=O)N1CCc2ccc(-n3c(=O)ccc4cnc5ccc(-c6cnn(C)c6)cc5c43)cc21 | 3.32 µM (active) | –
COC[C@H](NC(=O)c1cnc(C)s1)C(=O)N[C@@H](COC)C(=O)N[C@@H](Cc1ccccc1)C(=O)[C@@]1(C)CO1 | 0.0372 µM (active) | –
CCNC(=O)Nc1ccc(-c2nc3c(c(N4CCOC[C@H]4C)n2)CCN(C2COC2)C3)cc1 | 1.66 µM (active) | –
N#CC(=Cc1ccc(O)c(O)c1)C(=O)NCc1ccccc1 | 20.9 µM (active) | –
N#CNC(=NCCCCCCOc1ccc(Cl)cc1)Nc1ccncc1 | 0.0074 µM (active) | –
CCOC(=O)[C@H](CCc1ccccc1)N[C@@H](C)C(=O)N1[C@@H](C(=O)O)C[C@H]2CCC[C@@H]21 | 14.8 µM (active) | –
C[C@H]1COc2c(N3CCN(C)CC3)c(F)cc3c(=O)c(C(=O)O)cn1c23 | inactive | –
C#Cc1cccc(Nc2ncnc3cc(OCCOC)c(OCCO)cc23)c1 | 3.32 µM (active) | –

Compound | Potency | viability, % of control
CC(=O)[C@]1(O)Cc2c(O)c3c(c(O)c2[C@@H](O[C@H]2C[C@H](N)[C@@H](O)[C@H](C)O2)C1)C(=O)c1ccccc1C3=O | 0.132 µM (active) | –
N#Cc1cc(NC(=O)Nc2nnc(-c3ccncc3)s2)ccc1-c1cn[nH]c1 | 14.8 µM (active) | –
CCc1nc(-c2cccc(C)c2)c(-c2ccnc(NC(=O)c3ccccc3)c2)s1 | 16.6 µM (active) | –
COc1cc(C=CC(=O)CC(=O)C=Cc2ccc(O)c(OC)c2)ccc1O | 12.1 µM (active) | –
Oc1cc2c(cc1O)C1c3ccc(O)c(O)c3OCC1(O)C2 (stereo not given) | inactive | –
N#Cc1c(C2CCNCC2)cc(-c2c(O)cccc2OCC2CC2)nc1N | 14.8 µM (active) | –
CNC(=O)Nc1ccc(-c2nc(N3CC4CCC(C3)O4)c3cnn(C4CCC5(CC4)OCCO5)c3n2)cc1 | 0.833 µM (active) | –
Cc1c2oc3c(C)ccc(C(=O)NC4C(=O)NC(C(C)C)C(=O)N5CCCC5C(=O)N(C)CC(=O)N(C)C(C(C)C)C(=O)OC4C)c3nc-2c(C(=O)NC2C(=O)NC(C(C)C)C(=O)N3CCCC3C(=O)N(C)CC(=O)N(C)C(C(C)C)C(=O)OC2C)c(N)c1=O (stereo not given) (I: TVP[Sar][NMeV] / II: TVP[Sar][NMeV]; ester I:1-I:C, II:1-II:C; linker I:N-II:N via Actinocin(9to1); configuration not given here) | inactive | –
O=C(Nc1cccc(Nc2ncc(Br)c(NCCc3cnc[nH]3)n2)c1)N1CCCC1 | 14.8 µM (active) | –
NC(=O)N1CCC(CC(=O)N2CCC([C@H]3c4ncc(Br)cc4CCc4cc(Cl)cc(Br)c43)CC2)CC1 | 9.35 µM (active) | –
O=[N+]([O-])c1cn2c(n1)OC[C@@H](OCc1ccc(OC(F)(F)F)cc1)C2 | inactive | –
CCN(CC)Cc1ccc2cc(COC(=O)Nc3ccc(C(=O)NO)cc3)ccc2c1 | 0.372 µM (active) | –
C=CC(=O)Nc1cc(NC(=O)c2ccc(C)c(NC(=O)c3ccno3)c2)cc(C(F)(F)F)c1 | 18.7 µM (active) | –
CC(C)n1cnc2c(NCCc3ccc(O)cc3)nc(-c3csc4ccccc34)nc21 | 1.66 µM (active) | –
Nc1cccc2c1C(=O)N(C1CCC(=O)NC1=O)C2=O (stereo not given) | 10.5 µM (active) | –
CC(=O)OCC(=O)[C@@]1(O)CC[C@H]2[C@@H]3CCC4=CC(=O)CC[C@]4(C)[C@@H]3C(=O)C[C@@]21C | inactive | –
CCCCCCCCCCCCc1ccc(S(=O)(=O)Nc2nncs2)cc1 | inactive | –
COc1cc(OC)c(C=CS(=O)(=O)Cc2ccc(OC)c(NCC(=O)O)c2)c(OC)c1 | 0.59 µM (active) | –
O=C(CN1C(=O)C2(CCCC2)NC[C@H]1c1cc(F)cc(F)c1)Nc1ccc2c(c1)C[C@@]1(C2)C(=O)Nc2ncccc21 | inactive | –
NC(=O)c1cccc(-c2cccc(OC(=O)NC3CCCCC3)c2)c1 | 29.6 µM (active) | –

Source: PubChem BioAssay (NCATS)
